Screening data as filed in PubChem.
VDR inh: vitamin D3 receptor (human) inhibition. VDR-SRC2-3 peptide fluorescence polarization, 2 h. Potency, µM, inactives show max response, negative = inhibition, actives largely listed as inhibitors. hit rate 0.93% among 400,000. AID 504847; note: % is set by controls: 0 for no effect and ±100 for the full control effect
Target sequence (P11473 whole entry, looked up): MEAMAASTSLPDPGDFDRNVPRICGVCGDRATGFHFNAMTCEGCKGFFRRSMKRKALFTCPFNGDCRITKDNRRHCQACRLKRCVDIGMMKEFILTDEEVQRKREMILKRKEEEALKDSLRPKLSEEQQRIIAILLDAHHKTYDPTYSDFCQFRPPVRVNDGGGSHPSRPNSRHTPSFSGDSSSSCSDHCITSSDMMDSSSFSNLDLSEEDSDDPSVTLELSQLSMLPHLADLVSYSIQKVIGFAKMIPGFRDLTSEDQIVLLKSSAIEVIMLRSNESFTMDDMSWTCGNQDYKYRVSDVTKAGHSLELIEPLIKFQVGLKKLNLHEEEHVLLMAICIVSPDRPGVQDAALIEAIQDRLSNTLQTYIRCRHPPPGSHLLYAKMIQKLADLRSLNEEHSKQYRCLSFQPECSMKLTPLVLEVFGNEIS
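Measured by FP: displacement of SRC2-3 coactivator peptide from VDR by library compounds, following a two-hour ambient incubation.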
USP1 inh: USP1/UAF1 (human) deubiquitinase inhibition; O94782; recombinant USP1/UAF1, Ub-Rhodamine cleavage fluorescence; Potency, µM (titrated, usually from 57.1 µM), for the others: top-dose activity change, negative = inhibition, usual class: inhibitors; hit rate 0.23% among 390,000; note: % is set by controls: 0 for no effect and ±100 for the full control effect; nearly all actives have a fitted effect of over 60% in size
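USP1/UAF1 complex (1 nM) preincubated 15 min at room temperature with compound, then Ub-Rho substrate (150 nM final) added. Kinetic fluorescence at 480/540 nm over 6 reads at 60 s intervals; 50 mM HEPES pH 7.8, 0.5 mM EDTA, 0.1 mg/ml BSA, 1 mM TCEP, 0.01% Tween-20.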
TSG101-PTAP inh: blocks PTAP/TSG101 interaction to inhibit HIV-1 budding; AID 493005; 340,000 tested, under 10 active; Fluorescence polarization, FITC-PTAP peptide / Tsg101 binding; Q99816; Potency, µM (top dose mostly 115 µM), for the others: top-dose activity change, negative = inhibition, usual class: inhibitors; active = well fitted inhibition curve with a large enough effect in the main read-out, with a control signal flat, not every such curve was filed as active; inconclusive = small, poorly fitted or top-dose-only effect, or effect the other way, or a change in a side signal; inactive = no such curve, though single readings can be large or run the other way; note: % of control where 0% means no effect
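Compounds were pin-transferred onto Tsg101 binding domain (10 uM final) in HEPES pH 7.5 buffer, then FITC-PTAP peptide was added at 50 nM final. After 20 min at RT, polarization reported peptide displacement across a qHTS concentration series.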
GCN5L2 inh: inhibitors of human GCN5L2 histone acetyltransferase; Q92830; GCN5L2 HAT assay, ThioGlo1 CoA-SH fluorescence; Potency, µM (highest dose often 58.9 µM), inactives show at the top dose activity change, negative = inhibition, actives largely listed as inhibitors; hit rate 0.21% among 390,000; note: % is set by controls: 0 for no effect and ±100 for the full control effect
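Preincubate 20nM GCN5L2 with compound 15 min, RT → add 50uM ThioGlo1 + 75uM H3(1-25) + 70uM acetyl-CoA → read fluorescence 0 and 20 min. Primary qHTS; fluorescent artifacts likely.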
PLK1 PBD inh: PLK1 (human) polo-box domain binding inhibition | Potency, µM, inactives show max response, negative = inhibition, hits mostly inhibitors | P53350 | hit rate 2.8% among 360,000 | AID 720504 | Plk1 PBD binding of FITC phosphopeptide, fluorescence polarization; note: series mostly up to about 57 µM; % is set by controls: 0 for no effect and ±100 for the full control effect; nearly all actives have a fitted effect of over 65% in size
* hit, by the source's call; ? = inconclusive; nt = no result given; [ ] = dose if it differs, or a comment. Shown are actives, neighbours in structure and some others; about 3% of the full set was active somewhere. Unless noted, calls come from the whole dose curve; as a rule, active = well fitted curve in the direction sought with a large enough effect; inconclusive = small, poorly fitted or top-dose-only effect, or another doubt; inactive = no such curve, though single readings can be large; an effect the other way counts as inactive or inconclusive. Potency is the fitted concentration of half-maximal effect.

SMILES	VDR inh	USP1 inh	TSG101-PTAP inh	GCN5L2 inh	PLK1 PBD inh
CC(=O)N1CCc2cc(S(=O)(=O)CCC(=O)Nc3ccccc3F)ccc21	-7.4%	-0.3%	-5.3%	-1.4%	23.8µM*
O=[N+]([O-])c1ccc(S(=O)(=O)Nc2nnc(C3CCCCC3)s2)cc1	-6.9%	-23.4%	-5.0%	-0.9%	-20.7%
COc1ccc(Nc2ncnc3c2cnn3C)c(OC)c1	10.5%	3.4%	nt	-7.0%	nt
COc1cccc(-c2cc(C(F)(F)F)n3nc(-c4ccc(C)cc4)cc3n2)c1	-4.7%	1.2%	nt	-13.5%	nt
Cn1c(=O)c2cc(S(=O)(=O)NC(Cc3ccccc3)C(=O)NCC3CCCO3)ccc2n(C)c1=O (stereo unspecified)	-5.4%	-15.4%	-2.9%	-2.2%	0.6%
O=C(N/N=C/C=C\c1ccco1)c1ccccn1	79.4µM*	-8.2%	2.9%	-23.6%	?
CCOC(=O)c1c(CN(C)C)n(C)c2c(O)c(N=NC(N)=O)c3ccc(Br)cc3c12	?	35.5µM*	-0.8%	4.0%	21.2µM*
O=c1oc2ccccc2c(NC2CCCCC2)c1NS(=O)(=O)c1ccc(F)cc1	?	-6.7%	-7.7%	-20.0%	3.36µM*
O=C(O)CN1C(=O)/C(=C\c2cccc(OCc3ccc(F)cc3)c2)SC1=S	44.7µM*	?	-3.7%	-7.7%	26.7µM*
CC1CCN(CCCCOc2ccccc2F)CC1	?	-17.3%	-0.1%	-4.7%	29.9µM*
CCc1ccc(S(=O)(=O)NC(=S)Nc2ccccc2)cc1	?	-9.4%	-0.5%	-3.4%	26.7µM*
Clc1ccc(CNc2ncnc3[nH]ncc23)cc1Cl	-9.4%	0.5%	-4.1%	nt	4.3%
CCCCCCC1(C)NC(=S)N(c2ccccc2)N1 (stereo unspecified)	?	-18.1%	-3.6%	?	18.9µM*
Cc1cc(NC(=O)CSc2nnnn2-c2cc(Cl)ccc2C)no1	9.4%	-24.5%	-4.7%	3.4%	-0.9%
CCn1c2ccccc2c2cc(C3C(C#N)=C(N)Oc4n[nH]c(COC)c43)ccc21 (stereo unspecified)	-23.6%	-17.7%	-1.6%	-1.4%	5.97µM*
COC(=O)Nc1nc(C)c(C(=O)N(C)C)s1	9.9%	-12.0%	-6.5%	-7.0%	0.8%
COc1ccc(C2CC(=O)N3CN(C4CCCCC4)CSC3=C2C#N)cc1 (stereo unspecified)	44.7µM*	?	nt	25.1µM*	nt
COc1ccc(CNS(=O)(=O)c2cnc(N)nc2)c(OC)c1	7.1%	-16.6%	nt	-4.5%	nt
CN1CCc2c(sc3c2C(=O)NC(c2ccc(OC(=O)c4ccc(C(C)(C)C)cc4)cc2)N3)C1 (stereo unspecified)	22.9%	31.6µM*	nt	-16.5%	nt
COc1cccc(Cn2c(=O)c(-c3cccs3)nc3cnc(N4CCNCC4)nc32)c1	25.9%	nt	nt	?	nt
COc1ccc(NC(=S)Nn2cnnc2)c(OC)c1	?	-10.1%	-0.3%	-3.2%	21.2µM*
Cc1ccc(C(=O)N/C(=C/c2ccco2)C(=O)NC2CCS(=O)(=O)C2)cc1 (stereo unspecified)	-6.3%	-18.9%	-9.1%	-23.8%	-4.4%
CCOc1ccc(S(=O)(=O)Nc2cc(SCC(=O)O)c(O)c3ccccc23)cc1	17.8µM*	25.1µM*	-2.1%	18.9%	1.68µM*
COC(=O)c1c(SC)nc2ccccc2c1OCc1cccc(C)c1	7.1%	-28.4%	nt	-11.0%	nt
COc1ccc(CCNC(=O)c2cnn(-c3ccc(F)cc3)c2C2CCN(C(=O)OC(C)(C)C)CC2)c(OC)c1	-2.0%	-18.8%	nt	1.4%	nt
SMILES	VDR inh	USP1 inh	TSG101-PTAP inh	GCN5L2 inh	PLK1 PBD inh
Cc1cc(O)c2c(c1)C(=O)c1cccc(O)c1C2=O	14.1µM*	nt	nt	-7.9%	nt
S=c1nc2c(n[nH]1)c1ccccc1n2CCc1ccccc1	79.4µM*	-4.6%	-3.7%	0.6%	?
O=C(CSc1ccc2ccccc2n1)NCc1ccc2c(c1)OCO2	-19.5%	-10.8%	-0.5%	-8.5%	23.8µM*
Cc1cccc(Cn2c(SCc3ccc(C(=O)NCc4ccccc4)cc3)nc3cccnc32)c1	19.0%	-13.7%	nt	-4.4%	nt
O=C(O)COc1ccccc1/C=N/NC(=O)CSc1nc2ccccc2n1Cc1ccccc1Cl	10.0%	-17.3%	-5.4%	-0.1%	59.7µM*
O=C(O)CN1C(=O)/C(=C/c2ccsc2)SC1=S	-6.7%	-24.1%	-6.7%	3.5%	-3.6%
O=C(c1c(F)c(F)c(F)c(F)c1F)N1CCc2ccccc21	?	-4.5%	-7.3%	nt	23.8µM*
Cc1c(Cl)cccc1NC(=O)CSc1ncnc2c1sc1ccccc12	12.1%	-26.7%	nt	-5.1%	nt
Nc1nc(-c2ccc3c(c2)OCCO3)c(CC(=O)O)s1	-20.4%	-14.0%	2.3%	35.5µM*	-14.4%
Cc1ccc(SC(CC(=O)c2ccc(F)cc2)C(=O)O)cc1 (stereo unspecified)	22.4µM*	-6.0%	0.8%	-5.5%	?
O=C(CCNc1ccccc1)c1cccc([N+](=O)[O-])c1	89.1µM*	-24.5%	-3.9%	-10.5%	?
CCCCCCCC1=CC2=C(Cl)C(=O)C(C)(OC(C)=O)C(=O)C2=CO1 (stereo unspecified)	50.1µM*	nt	nt	nt	nt
O=C(Nc1ccc2c(c1)Cc1ccccc1-2)c1ccco1	5.6%	2.0%	-0.4%	1.9%	-2.4%
CCc1cccc(C)c1NC(=O)CCCn1c(=O)c2cccn2c2cccnc21	?	-28.0%	0.0%	2.1%	23.8µM*
CC(C)N(C)C1CCN(S(=O)(=O)c2ccc3[nH]c(=O)ccc3c2)CC1	7.4%	-26.3%	nt	-6.8%	nt
CS(=O)(=O)N1CCc2cc(C(=O)Nc3ccc(S(N)(=O)=O)cc3)ccc21	6.0%	1.3%	nt	-4.8%	nt
CCCOC(=O)c1c(NC(=O)C2c3ccccc3Oc3ccccc32)sc2c1CCC(C)C2 (stereo unspecified)	-17.8%	-8.5%	nt	-3.0%	nt
CO[C@@H]1c2cc(F)ccc2/C(=C\CCOC(=O)C/C=C/c2ccccc2)[C@H]1C	-6.0%	nt	nt	nt	nt
CCOC(=O)c1cc2n(c1/N=C/N(C)C)-c1ccccc1C2=O	0.7%	25.1µM*	?	-19.6%	?
CC(C)(C)c1ccc(OCCCn2ccnc2)cc1	3.3%	-10.3%	0.0%	-8.8%	-3.7%
CCOCCCn1c(SCC(=O)NC2CCCC2)nc2ccccc2c1=O	?	-9.0%	-9.0%	-3.8%	26.7µM*
